Rows were chosen to be rich in hits. Some 7.3% of all compounds tested hit in one or more screens of this group.
SMN2 splice up: qHTS Assay for Enhancers of SMN2 Splice Variant Expression. HEK293 SMN2-luciferase splicing reporter, luminescence, 30-36 h. Potency, µM (highest dose often 46.1 µM), for inactives: at the top dose activity change, positive = activation, usual class: activators. 210,000 compounds, 2.8% hits; further: % of control where 0% means no effect; nearly all actives have a fitted effect of over 55% in size
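HEK293 cells carry an SMN2 minigene-luciferase reporter in which exon 7 inclusion puts luciferase in frame. Cells were seeded at 2000 cells/well, attached for 10-12 hours, then exposed to compounds for 30-36 hours at 37C before ONE-Glo luminescence.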
NPC1 promoter act: qHTS Assay for NPC1 Promoter Activators; Potency, µM (highest dose often 9.22 µM), for inactives: top-dose activation, usual class: activators; 320,000 compounds, 2.4% hits; Huh7 NPC1 promoter luciferase reporter, 24 h; AID 485313, 2010; further: % of control where 0% means no effect; nearly all actives have a fitted effect of over 60% in size
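Quantitative HTS used a cell-based reporter: Huh7 cells stably bearing the NPC1 promoter upstream of luciferase were treated with compounds for 24 h, and promoter activation was read as luminescence.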
Rab9 prom act: qHTS Assay for Rab9 Promoter Activators | Potency, µM (series often up to 9.22 µM), without a hit: at the highest dose activation, negative = inhibition, usual class: activators | AID 485297, 2010 | Huh7 Rab9 promoter-luciferase reporter, luminescence, 24 h | 320,000 compounds, 2.8% hits; further: % of control where 0% means no effect; nearly all actives have a fitted effect of over 60% in size
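Promoter activation is measured as luciferase luminescence in Huh7 cells stably transfected with a Rab9 promoter–luciferase construct, following 24 h compound exposure at 37 °C and 10 min reagent incubation at ambient temperature.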
Luc counter: Counterscreen for Luciferase (Kinase-Glo TM) Inhibition | Kinase-Glo luciferase, ATP luminescence, 8 min | Potency, µM (doses to about 38.3 µM), for the others: at the highest dose activity change, negative = inhibition, hits mostly inhibitors | 200,000 compounds, 0.28% hits; further: on the % scale 0 is the no-effect control and ±100 the full control effect; nearly all actives have a fitted effect of over 60% in size
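Recombinant Kinase-Glo luciferase, 10 uM ATP (linear range), luciferin; imidazole pH 7.2 / KCl / MgCl2 / Tween / BSA buffer; 8 min RT; luminescence.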
FLuc counter: qHTS profiling assay for firefly luciferase inhibitor/activator using purifed enzyme and Km concentrations of substrates (counterscreen for miR-21 project); Potency, µM (highest dose often 57.5 µM), inactives show at the highest dose activity change, negative = inhibition, hits mostly inhibitors; purified FLuc, Km substrates, luminescence inhibition; Luciferin 4-monooxygenase (Photinus pyralis), P08659; 360,000 compounds, 6.9% hits;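 further: plate controls were vehicle for no effect and reference inhibitor for full effect; nearly all actives have a fitted effect of over 55% in size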
Target sequence (P08659 whole entry, looked up): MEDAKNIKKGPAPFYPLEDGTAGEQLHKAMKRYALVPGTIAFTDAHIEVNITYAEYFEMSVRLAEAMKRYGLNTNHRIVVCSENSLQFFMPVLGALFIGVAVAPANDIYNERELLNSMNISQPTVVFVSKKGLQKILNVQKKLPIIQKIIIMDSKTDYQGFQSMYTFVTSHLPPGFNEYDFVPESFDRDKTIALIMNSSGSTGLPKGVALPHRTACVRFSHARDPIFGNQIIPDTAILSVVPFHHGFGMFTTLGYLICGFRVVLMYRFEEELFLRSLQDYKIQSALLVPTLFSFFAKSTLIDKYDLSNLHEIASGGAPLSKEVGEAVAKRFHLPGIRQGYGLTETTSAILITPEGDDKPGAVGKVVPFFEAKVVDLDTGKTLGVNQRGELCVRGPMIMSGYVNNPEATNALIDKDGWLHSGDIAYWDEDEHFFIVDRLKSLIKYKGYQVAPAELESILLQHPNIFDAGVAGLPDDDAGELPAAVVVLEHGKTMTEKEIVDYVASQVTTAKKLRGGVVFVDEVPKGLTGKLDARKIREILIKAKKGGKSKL
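Biochemical qHTS of compounds, final roughly 60 µM downward over six points, against 10 nM purified firefly luciferase using Km concentrations of substrates (10 uM D-luciferin, 10 uM ATP) in Tris acetate pH 7.5 buffer; luminescence output.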
* marks the source's active call; other numbers are inactive results; ? = inconclusive; . = no result shown; [ ] = dose if it differs, or a comment. The call rests on the fitted dose curve; in most records, active means well fitted curve in the direction sought with a large enough effect; inconclusive means small, poorly fitted or top-dose-only effect, or another doubt; inactive means no such curve, though single readings can be large; an effect the other way counts as inactive or inconclusive. Potency means the concentration at half of the fitted maximal effect.

SMILES	SMN2 splice up	NPC1 promoter act	Rab9 prom act	Luc counter	FLuc counter
O=C(/C=C/c1ccccc1)Oc1ccccc1C(=S)N1CCOCC1	.	1.4%	-1.0%	-2.9%	3.5%
COC(=O)c1ccc2c(=O)n(CC3CCCO3)c(SCC(=O)Nc3ccccc3OC)nc2c1 (stereo not given)	6.0%	3.6%	-3.6%	2.5%	6.75µM*
COc1ccccc1CC(=O)Nc1ccc2nc(Nc3cccc(C(F)(F)F)c3)cc(C)c2c1	.	.	.	.	-2.6%
Cc1c(CC(=O)O)c(=O)oc2cc(OCc3ccc(Cl)cc3)ccc12	.	12.0%	14.6%	.	8.49µM*
N#CC1CC(c2ccccc2)=NN1c1ccccc1[N+](=O)[O-] (stereo not given)	22.4µM*	?	3.55µM*	4.7%	12µM*
O=C(NC1CC1)C1=C[C@@H](C2CCCCC2)C[C@@H](OCc2ccc(CO)cc2)O1	.	-3.6%	1.8%	.	?
O=C(/C=C/c1ccc(F)cc1)Nc1nc2ccccc2[nH]1	11.2µM*	1.26µM*	0.631µM*	0.3%	?
COc1cc(/C=N/N=C2/NC(=O)C(Cc3ccc(F)cc3)S2)ccc1O (stereo not given)	30.6%	16.6%	25.2%	-7.2%	2.69µM*
Cn1c(=O)cc(C(=O)N/N=C/c2ccc(Cl)cc2)[nH]c1=O	.	-3.4%	-4.9%	.	12µM*
COCCNS(=O)(=O)c1cc(F)ccc1OC	3.16µM*	1.1%	-3.6%	1.5%	0.5%
Cc1cc(C)n(-c2nc3cc(Cl)ccc3nc2Nc2ccc(CC(=O)O)cc2)n1	8.3%	.	.	.	?
O=C(CSCCO)Nc1ccc(C2CCCCC2)cc1	-11.7%	-5.4%	-5.7%	-0.4%	12µM*
COc1ccc(-n2cc(CNCCN3CCOC3=O)c(-c3ccccc3Cl)n2)cc1	.	-3.2%	1.4%	.	16.9µM*
Cc1ccc(NC(=O)Cc2nnc(SCC(=O)Nc3ccc(N4CCOCC4)cc3)n2C)cc1	.	2.0%	-0.2%	.	12µM*
Oc1ccc(-c2nc3ccccc3s2)cc1	.	2.82µM*	2.82µM*	.	1.9µM*
c1ccc2c(c1)NC1(CCCC1)n1c-2nc2ccccc21	11.1%	28.6%	2.0%	-4.5%	19µM*
Cc1[nH]n(-c2ccccc2)c(=O)c1C(=O)Nc1ccccc1	.	0.2%	12.5%	.	16.9µM*
O=C(CSc1nccn1-c1ccc(F)cc1)Nc1nc2ccccc2s1	.	.	.	.	-0.3%
COc1ccc(C(=O)[C@H](Br)[C@H](Br)C(=O)O)cc1	-4.1%[9.22 µM]	.	.	-3.0%[7.66 µM]	.
O=C1N=c2ccccc2=C1c1[nH]c(=S)[nH]c1O	4.8%	-0.2%	23.7%	-2.0%	1.4%
Cc1cc(C)cc(NC(=O)CN2C(=O)c3ccccc3Sc3ccc(C(=O)N4CCCC4)cc32)c1	.	.	.	.	-12.2%
CCN(CC)c1ccc(/C=N/NC(=O)c2ccc([N+](=O)[O-])cc2)cc1	.	-3.4%	3.1%	.	8.0%
COC(=O)c1ccc(Cl)cc1NC(=O)N(Cc1ccc(C)o1)C1CCN(C(C)=O)CC1	.	.	.	.	4.5%
CCOc1ccc(NC(=O)c2cccnc2Cl)c([N+](=O)[O-])c1	1.0%	1.0%	2.1%	-1.8%	0.3%
O=C(CCc1nnc(C2(c3ccc(Cl)cc3)CCC2)o1)N1CCCC1	.	?	?	.	16.9µM*
SMILES	SMN2 splice up	NPC1 promoter act	Rab9 prom act	Luc counter	FLuc counter
CCC(=O)N1CCc2cc(Br)cc(S(=O)(=O)CCC(=O)N(C)c3cccc(C)c3)c21	-0.9%	4.5%	-0.9%	.	3.4%
CCn1cc(C(=O)NCCc2ccc(OC)c(OC)c2)c(=O)c2cc(S(=O)(=O)N3CCC(C)CC3)ccc21	4.1%	.	.	.	3.5%
O=C(NN=C1C2CC3CC(C2)CC1C3)c1ccccc1O	.	-8.1%	-2.8%	.	16.9µM*
CC(C)[C@@H](CC(=O)N[C@@H]1CCCC[C@H]1C(=O)N[C@H](CC(=O)N[C@@H](CCC(=O)O)CC(=O)O)Cc1ccccc1)NC(=O)C[C@H](CO)NC(=O)[C@@H]1CNCC[C@H]1N	17.7%	.	.	-0.2%	.
CCOc1ccc(NC(=O)Cc2ccccc2)cc1	8.91µM*	3.55µM*	2.82µM*	?	21.3µM*
COc1ccc(C)cc1NC(=O)c1c(C(=O)Nc2cccc(C)c2C)sc2nc(C)cc(=O)n12	10.9%	.	.	.	1.1%
COc1ccc(-c2nc(CSc3nncn4c3cc3oc(C)cc34)c(C)o2)cc1	.	.	.	.	-2.2%
CC(C)Sc1nc2sc(-c3ccccc3)cc2c(=O)n1N	2.0%	10.1%	7.2%	-7.4%	-8.4%
Cc1ccc(C(=O)Nc2ccc3c(c2)OCO3)cc1S(=O)(=O)N1CCOCC1	.	?	29.1%	.	?
COc1ccc(-c2nnc(C3CCN(C(=O)c4ccccc4F)CC3)o2)cc1	-0.3%	.	.	.	?

Screens from PubChem BioAssay.
